The subject of the first test is RARb homodimer (NR concentration 270 nM). The experiment in a line: PBM binding z-score (relative to random genomic background probes); higher = stronger binding; sequences stand for … in GC…GCGATTGACAGCGTAGAATGAAGG
In outline:
(§1)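 Random background probes are the reference for binding z-scores. These scores derive from regression-normalized fluorescence on custom Agilent 4×180K protein-binding microarrays incubated 1 h with ligand-free nuclear receptor dimers. Binding was detected with antibodies against each partner (one per run).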
CGTCCTAGGTCAGAGAGGTCAGTGAATGCCGAGT gave a PBM binding z-score of 4.71.

CAGACTAGGTCAGGGCCAGTATAGGAGGAACGTT had a PBM binding z-score of 2.28.

The sequence GCGACCGGGGCATCAGCAGGTTACCATAACTTAA gave a PBM binding z-score of 1.37.

Regarding TCGAGTAGGTTAGTCGGTGCATTCAGCCAACATA, the PBM binding z-score was -0.0982.

In the case of TAGTCTAGGTCATTGGGCCAGTATAGTACGCATC, the PBM binding z-score worked out at 3.08.

In turn, CTCGAAAGGTGGGTTGAGGTGAGTATACGGATAA registered a PBM binding z-score of 1.3.

On to CCTACCGGGCCAAAAAGGTCATTGATGCCGATAA, for which the PBM binding z-score stood at 4.59.

Consider ACTATTAGTTGACTTAGGGCGACCGATACGACGC, for which the PBM binding z-score stood at 0.553.

As to GGATCGAGGGCATTCGAGTTGATAGCATGGCGAT, the PBM binding z-score was found to be 0.818.

Take ATCGAAAGGCCGAAGGTGAGTATACCCACCCGAA: the PBM binding z-score turned out to be 0.463.

Turning to ATATGTAGGTTGCATCCGGGTCATTCAGGCTATG, the PBM binding z-score worked out at 2.16.

Regarding TAGCCTAGGTCATTGGGCCAGCATAGTACGCATC, the PBM binding z-score came to 2.94.

On to ACAGAAAGGTGATGAAGGTAACTCAGGCTATCAT, for which the PBM binding z-score worked out at 0.99.

The sequence CCTCGGAGGACAGAAGGTCAGCGCTGTCCGCTTT showed a PBM binding z-score of 4.09.

CCTGCTAGGTCAATGGTCATCTAAAGCAGCTCGC returned a PBM binding z-score of 2.97.

As to CCCTACGGGTCACGAGGTTATAGCACGACGAGCG, the PBM binding z-score was determined as 4.13.

For the sequence GCTTGTAAATCAAGGTTAAGAAAGACTAAGCTAA, the PBM binding z-score came to 0.189.

As for CATACAGGGTCAGCTAGGCCATAGTAGGGACGGC, the PBM binding z-score is 3.28.

Another test relates to RARg:RXRa (NR concentration 270 nM, RXRa partner concentration 90 nM). The description is as above. In outline:
as §1
In turn, TCTTGTAGATCAATAGAGGTTAATAAAGTGCGCT yielded a PBM binding z-score of 0.715.

GGAACGAGGGCAAGTTGATATCAGAGTTTGATGG showed a PBM binding z-score of 1.66.

In the case of CGTCAAAGTTCAACTAAGGTAACGTGAAGCACGC, the PBM binding z-score turned out to be 6.07.

Sequence CTCGAAAGGTCGTGCTCAGGTGTGTATACCAAAC registered a PBM binding z-score of 4.45.

The sequence TCTAGTTGGTCACGGAGGTCACACATGACGGGTA yielded a PBM binding z-score of 4.74.

The sequence CCGACTGGGGCATAAGGTTACCATAAGCCAGCCC showed a PBM binding z-score of 1.62.

Sequence TAGCCTAGGTCATGGGCTAGTATACCACGCGAAC had a PBM binding z-score of 4.26.

CCTTCCGGGTCAAGGTTATAGCACGGGTGGTACG registered a PBM binding z-score of 4.76.

TCATATAGGTCATACAGGTGAAAGTCGGCATCTA returned a PBM binding z-score of 5.21.

The sequence ACTATTAGTTGACTTAGGGCAAACGATACGACGC returned a PBM binding z-score of 0.773.

For the sequence GAAACGAGGGCAAAGTTGATAGCATCTGTCGACG, the PBM binding z-score turned out to be 2.11.

On to ACAGACAGGTGACTGAAGGTAACTCAGCTGGACG, for which the PBM binding z-score came out at 0.5.

For the sequence TGAAGGAGGTTATAAGATCAGGGAACGTTGCAAA, the PBM binding z-score is 1.11.

In turn, TATTGTAGATCAAGCAGGTTAAGAAAGCCTGAGT came in with a PBM binding z-score of 0.285.

TGTCAAAGTTCAAAGGTAACTTAAGTATCCACAC showed a PBM binding z-score of 6.26.

TCTTGTAGATCAAAGGTTACGAAAGCCGAAGCCT registered a PBM binding z-score of 2.29.

As for ATATGTAGGTTAAGGGCCATTCAGGTTGGTTCGC, the PBM binding z-score came to 0.896.

Turning to TCTGCTAGGTCCGTTGGTCAGCTAACGAGCTGCC, the PBM binding z-score is -0.454.

In turn, CGTCAAAGTTCAAATAAGGTAACGTAAAGCACGC came in with a PBM binding z-score of 5.64.

The sequence TCTATTAGTTGATTCGGGCAACCGAAACAGCGGA gave a PBM binding z-score of 0.385.

Sequence CATACAGGATCAGCTAGGCCAGAGTAGGGACGGC gave a PBM binding z-score of -0.112.

As for ACAGGCAGGTGAGTGAAGGTAACTCAGCTGGACG, the PBM binding z-score was -0.184.

CGTCCTAGGTCAGAGAGGTCAGTGAATGCCGAGT: the PBM binding z-score was determined as 5.31.

Regarding CAGACTAGGTCAGGGCCAGTATAGGAGGAACGTT, the PBM binding z-score was determined as 2.67.

As for GCGACCGGGGCATCAGCAGGTTACCATAACTTAA, the PBM binding z-score was determined as 2.27.

The sequence TCGAGTAGGTTAGTCGGTGCATTCAGCCAACATA returned a PBM binding z-score of -0.434.

In turn, TAGTCTAGGTCATTGGGCCAGTATAGTACGCATC gave a PBM binding z-score of 3.92.

In turn, CTCGAAAGGTGGGTTGAGGTGAGTATACGGATAA showed a PBM binding z-score of 0.297.

For the sequence CCTACCGGGCCAAAAAGGTCATTGATGCCGATAA, the PBM binding z-score came to 4.5.

ACTATTAGTTGACTTAGGGCGACCGATACGACGC: the PBM binding z-score was determined as 0.564.

On to GGATCGAGGGCATTCGAGTTGATAGCATGGCGAT, for which the PBM binding z-score amounted to 1.07.

Sequence ATCGAAAGGCCGAAGGTGAGTATACCCACCCGAA yielded a PBM binding z-score of 0.847.

Consider ATATGTAGGTTGCATCCGGGTCATTCAGGCTATG, for which the PBM binding z-score is 2.04.

TAGCCTAGGTCATTGGGCCAGCATAGTACGCATC registered a PBM binding z-score of 3.88.

As for ACAGAAAGGTGATGAAGGTAACTCAGGCTATCAT, the PBM binding z-score is 1.18.

The sequence CCTCGGAGGACAGAAGGTCAGCGCTGTCCGCTTT displayed a PBM binding z-score of 4.02.

CCTGCTAGGTCAATGGTCATCTAAAGCAGCTCGC registered a PBM binding z-score of 3.73.

CCCTACGGGTCACGAGGTTATAGCACGACGAGCG returned a PBM binding z-score of 6.2.

As for GCTTGTAAATCAAGGTTAAGAAAGACTAAGCTAA, the PBM binding z-score amounted to 0.539.

Consider CATACAGGGTCAGCTAGGCCATAGTAGGGACGGC, for which the PBM binding z-score was determined as 4.35.

A further test relates to RARg homodimer (NR concentration 270 nM). Described as above. In outline: as §1
For the sequence TCTTGTAGATCAATAGAGGTTAATAAAGTGCGCT, the PBM binding z-score amounted to 0.545.

GGAACGAGGGCAAGTTGATATCAGAGTTTGATGG registered a PBM binding z-score of 2.58.

Take CGTCAAAGTTCAACTAAGGTAACGTGAAGCACGC: the PBM binding z-score was determined as 6.8.

CTCGAAAGGTCGTGCTCAGGTGTGTATACCAAAC yielded a PBM binding z-score of 3.62.

With TCTAGTTGGTCACGGAGGTCACACATGACGGGTA, the PBM binding z-score came out at 4.94.

CCGACTGGGGCATAAGGTTACCATAAGCCAGCCC returned a PBM binding z-score of 1.17.

As to TAGCCTAGGTCATGGGCTAGTATACCACGCGAAC, the PBM binding z-score came to 4.32.

CCTTCCGGGTCAAGGTTATAGCACGGGTGGTACG had a PBM binding z-score of 4.46.

As to TCATATAGGTCATACAGGTGAAAGTCGGCATCTA, the PBM binding z-score came to 5.03.

Sequence ACTATTAGTTGACTTAGGGCAAACGATACGACGC displayed a PBM binding z-score of 1.08.

In turn, GAAACGAGGGCAAAGTTGATAGCATCTGTCGACG came in with a PBM binding z-score of 1.58.

On to ACAGACAGGTGACTGAAGGTAACTCAGCTGGACG, for which the PBM binding z-score turned out to be 0.509.

The sequence TGAAGGAGGTTATAAGATCAGGGAACGTTGCAAA yielded a PBM binding z-score of 0.942.

With TATTGTAGATCAAGCAGGTTAAGAAAGCCTGAGT, the PBM binding z-score is 0.147.

Take TGTCAAAGTTCAAAGGTAACTTAAGTATCCACAC: the PBM binding z-score was determined as 6.11.

TCTTGTAGATCAAAGGTTACGAAAGCCGAAGCCT showed a PBM binding z-score of 1.06.

ATATGTAGGTTAAGGGCCATTCAGGTTGGTTCGC: the PBM binding z-score is 1.04.

The sequence TCTGCTAGGTCCGTTGGTCAGCTAACGAGCTGCC showed a PBM binding z-score of -0.542.

Consider CGTCAAAGTTCAAATAAGGTAACGTAAAGCACGC, for which the PBM binding z-score was determined as 6.52.

In turn, TCTATTAGTTGATTCGGGCAACCGAAACAGCGGA displayed a PBM binding z-score of 0.285.

Take CATACAGGATCAGCTAGGCCAGAGTAGGGACGGC: the PBM binding z-score turned out to be 0.213.

Take ACAGGCAGGTGAGTGAAGGTAACTCAGCTGGACG: the PBM binding z-score was 0.135.

CGTCCTAGGTCAGAGAGGTCAGTGAATGCCGAGT showed a PBM binding z-score of 5.94.

Regarding CAGACTAGGTCAGGGCCAGTATAGGAGGAACGTT, the PBM binding z-score amounted to 3.34.

Take GCGACCGGGGCATCAGCAGGTTACCATAACTTAA: the PBM binding z-score worked out at 1.64.

Sequence TCGAGTAGGTTAGTCGGTGCATTCAGCCAACATA returned a PBM binding z-score of -0.407.

The sequence TAGTCTAGGTCATTGGGCCAGTATAGTACGCATC had a PBM binding z-score of 4.79.

Consider CTCGAAAGGTGGGTTGAGGTGAGTATACGGATAA, for which the PBM binding z-score was determined as 0.548.

CCTACCGGGCCAAAAAGGTCATTGATGCCGATAA had a PBM binding z-score of 3.96.

As to ACTATTAGTTGACTTAGGGCGACCGATACGACGC, the PBM binding z-score stood at 0.841.

In turn, GGATCGAGGGCATTCGAGTTGATAGCATGGCGAT had a PBM binding z-score of 1.25.

Sequence ATCGAAAGGCCGAAGGTGAGTATACCCACCCGAA yielded a PBM binding z-score of 0.8.

On to ATATGTAGGTTGCATCCGGGTCATTCAGGCTATG, for which the PBM binding z-score was 1.12.

As to TAGCCTAGGTCATTGGGCCAGCATAGTACGCATC, the PBM binding z-score was found to be 4.34.

For ACAGAAAGGTGATGAAGGTAACTCAGGCTATCAT, the PBM binding z-score turned out to be 1.35.

Turning to CCTCGGAGGACAGAAGGTCAGCGCTGTCCGCTTT, the PBM binding z-score amounted to 3.84.

For CCTGCTAGGTCAATGGTCATCTAAAGCAGCTCGC, the PBM binding z-score turned out to be 4.61.

In the case of CCCTACGGGTCACGAGGTTATAGCACGACGAGCG, the PBM binding z-score came to 5.6.

GCTTGTAAATCAAGGTTAAGAAAGACTAAGCTAA: the PBM binding z-score was 0.0583.

CATACAGGGTCAGCTAGGCCATAGTAGGGACGGC: the PBM binding z-score came out at 4.7.

For the origin of these results see the supplement of paper PMC6555819.
